# In the supplement of paper PMC8975748:
# Structures can show the parent of a compound that is named as a salt.
# System: Saccharomyces cerevisiae BY4741 SeMeCo community
# Assay: z-score of subpopulation abundance vs DMSO median, subpopulation auxotrophic for LU; higher = larger share of this subpopulation than in DMSO controls
# Conditions: 10 µM; 24 h; SM minimal medium; subpopulation (auxotrophy): LU
# Procedure, shortened: (§1)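 Subpopulation abundance was reported as a z-score against the median of vehicle wells. The Saccharomyces cerevisiae BY4741 community, carrying four plasmids that each restored one auxotrophy and encoded a distinct fluorescent protein, was grown 24 h in minimal SM medium in 384-well plates holding library drugs at 10 µM final. Cells were paraformaldehyde-fixed and imaged by automated confocal microscopy, with single-auxotroph fluorescent strains used for thresholds and autofluorescence correction.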
row,SMILES,z-score of subpopulation abundance
1,CC1(C)S[C@@H]2[C@H](NC(=O)[C@H](NC(=O)N3CCN(S(C)(=O)=O)C3=O)c3ccccc3)C(=O)N2[C@H]1C(=O)O [Mezlocillin Sodium],0.6
2,Cc1c(OCC(F)(F)F)ccnc1C[S@@+]([O-])c1nc2ccccc2[nH]1 [Dexlansoprazole],0.17
3,Cc1nc(C)c(Cl)c(O)c1Cl [Clopidol],0.07
4,O=C(CCCN1CCN(c2ccccn2)CC1)c1ccc(F)cc1 [Azaperone],0.24
5,COc1ccc(C(=O)NCc2ccc(OCCN(C)C)cc2)cc1OC [Itopride hydrochloride],0.56
6,CSCC1CN(/N=C/c2ccc([N+](=O)[O-])o2)C(=O)O1 (stereo unspecified) [Nifuratel],-5.94

# System: Saccharomyces cerevisiae BY4741 SeMeCo community
# Assay: z-score of subpopulation abundance vs DMSO median, subpopulation auxotrophic for LM; higher = larger share of this subpopulation than in DMSO controls
# Conditions: 10 µM; 24 h; SM minimal medium; subpopulation (auxotrophy): LM
# Procedure, shortened: as §1
row,SMILES,z-score of subpopulation abundance
1,CC(C(=O)O)c1ccc(C(=O)c2cccs2)cc1 (stereo unspecified) [Suprofen],0.42
2,COc1cccc2c1C(=O)c1c(O)c3c(c(O)c1C2=O)C[C@@](O)(C(=O)CO)C[C@@H]3O[C@H]1C[C@H](N)[C@H](O[C@@H]2CCCCO2)[C@H](C)O1 [Pirarubicin],-3.84
3,N=C(N)NC(=N)N1CCOCC1 [Moroxydine HCl],0.58
4,Nc1c(CC(=O)O)cccc1C(=O)c1ccccc1 [Amfenac Sodium Monohydrate],0.25
5,CN1CCN(c2c(F)cc3c(=O)c(C(=O)O)cn4c3c2OCN4C)CC1 [Marbofloxacin],-0.36
6,CN1CCOC(c2ccccc2)c2ccccc2C1 (stereo unspecified) [Nefopam HCl],-0.2
7,COc1ccc(C(C)=O)c(O)c1 [Paeonol],0.14
8,Cc1ccc2c(Cl)cc(Cl)c(O)c2n1 [Chlorquinaldol],9.8
9,NC[C@@H]1O[C@H](O[C@H]2[C@@H](O)[C@H](O[C@@H]3[C@@H](O)[C@H](N)C[C@H](N)[C@H]3O[C@H]3O[C@H](CO)[C@@H](O)[C@H](O)[C@H]3N)O[C@@H]2CO)[C@H](N)[C@@H](O)[C@@H]1O [Paromomycin Sulfate],1.42
10,CN(C)CCC=C1c2ccccc2C=Cc2ccccc21 [Cyclobenzaprine HCl],0.01
11,CCNC(=O)[C@@H]1CCCN1C(=O)[C@H](CCCNC(=N)N)NC(=O)[C@H](CC(C)C)NC(=O)[C@@H](CC(C)C)NC(=O)[C@H](Cc1ccc(O)cc1)NC(=O)[C@H](CO)NC(=O)[C@H](Cc1c[nH]c2ccccc12)NC(=O)[C@H](Cc1c[nH]cn1)NC(=O)[C@@H]1CCC(=O)N1 [Leuprolide Acetate],0.63
12,COc1cc(NS(=O)(=O)c2ccc(N)cc2)nc(OC)n1 [SulfadiMethoxine sodium],-0.45
13,CCN1CCN(c2cc3c(cc2F)c(=O)c(C(=O)O)cn3C2CC2)CC1 [Enrofloxacin],0.01
14,Cc1cc(-c2ccc(/N=N/c3ccc4c(S(=O)(=O)O)cc(S(=O)(=O)O)c(N)c4c3O)c(C)c2)ccc1/N=N/c1ccc2c(S(=O)(=O)O)cc(S(=O)(=O)O)c(N)c2c1O [Evans Blue],-5.69
15,NC[C@H]1O[C@H](O[C@H]2[C@H](O)[C@@H](O[C@H]3O[C@H](CO)[C@@H](O)[C@H](N)[C@H]3O)[C@H](N)C[C@@H]2N)[C@H](N)C[C@@H]1O [Tobramycin],-0.17
16,CCc1cccc2c3c([nH]c12)C(CC)(CC(=O)O)OCC3 (stereo unspecified) [Etodolac],0.26
17,"CO[C@H]1C[C@@H]2CC[C@@H](C)[C@@](O)(O2)C(=O)C(=O)N2CCCC[C@H]2C(=O)O[C@H]([C@H](C)C[C@@H]2CC[C@@H](OP(C)(C)=O)[C@H](OC)C2)CC(=O)[C@H](C)/C=C(\C)[C@@H](O)[C@@H](OC)C(=O)[C@H](C)C[C@H](C)/C=C/C=C/C=C/1C [Ridaforolimus (Deforolimus, MK-8669)]",5.98
18,CC1=CC[C@@](O)(C(C)C)CC1 [Terpinen-4-ol],-0.03

row,SMILES,z-score of subpopulation abundance
1,CC[C@@H]1/C=C(\C)C[C@H](C)C[C@H](OC)[C@H]2O[C@@](O)(C(=O)C(=O)N3CCCC[C@H]3C(=O)O[C@H](/C(C)=C/[C@@H]3CC[C@H](Cl)[C@H](OC)C3)[C@H](C)[C@@H](O)CC1=O)[C@H](C)C[C@@H]2OC [Pimecrolimus],4.26
2,CC[N+](CC)(CC)CCOc1cccc(OCC[N+](CC)(CC)CC)c1OCC[N+](CC)(CC)CC [Gallamine Triethiodide],-0.42
3,CCC(C)n1ncn(-c2ccc(N3CCN(c4ccc(OCC5COC(Cn6cncn6)(c6ccc(Cl)cc6Cl)O5)cc4)CC3)cc2)c1=O (stereo unspecified) [Itraconazole],1.85
4,C[N+](C)(C)CCO.[Cl-] [Choline Chloride],-0.75
5,COc1ccc(C(Cl)=C(c2ccc(OC)cc2)c2ccc(OC)cc2)cc1 [Chlorotrianisene],1.34
6,COC(=O)C1=C(C#N)NC(C)=C(C(=O)OC(C)C)C1c1cccc([N+](=O)[O-])c1 (stereo unspecified) [Nilvadipine],-0.12
7,CC(=O)O[C@]1(C(C)=O)CC[C@H]2[C@@H]3C[C@H](C)C4=CC(=O)CC[C@]4(C)[C@H]3CC[C@@]21C [Medroxyprogesterone acetate],-0.1
8,O=C(c1ccc(F)cc1)C1CCN(CCn2c(=O)[nH]c3ccccc3c2=O)CC1 [Ketanserin],0.46
9,Cc1onc(-c2c(Cl)cccc2Cl)c1C(=O)N[C@@H]1C(=O)N2[C@@H]1SC(C)(C)[C@@H]2C(=O)O [Dicloxacillin Sodium],0.35
10,C(=C\c1ccccc1)/CN1CCN(C(c2ccccc2)c2ccccc2)CC1 [Cinnarizine],-0.47
11,C=CC[N+]1([C@H]2C[C@H]3[C@@H]4CC[C@H]5C[C@H](O)[C@@H](N6CCOCC6)C[C@]5(C)[C@H]4CC[C@]3(C)[C@H]2OC(C)=O)CCCC1 [Rocuronium Bromide],-0.17
12,CCn1cc(C(=O)O)c(=O)c2cc(F)c(N3CCNCC3)cc21 [Norfloxacin],0.65
13,CN1CCC(=C2c3ccccc3CCc3sccc32)CC1 [Pizotifen Malate],-0.03
14,CC1(C)S[C@@H]2[C@H](NC(=O)[C@H](NC(=O)N3CCN(S(C)(=O)=O)C3=O)c3ccccc3)C(=O)N2[C@H]1C(=O)O [Mezlocillin Sodium],-0.38
15,Cc1c(OCC(F)(F)F)ccnc1C[S@@+]([O-])c1nc2ccccc2[nH]1 [Dexlansoprazole],1.28
16,O=C(CCCN1CCN(c2ccccn2)CC1)c1ccc(F)cc1 [Azaperone],0.61
17,CSCC1CN(/N=C/c2ccc([N+](=O)[O-])o2)C(=O)O1 (stereo unspecified) [Nifuratel],3.06
